Screening data deposited in PubChem BioAssay by National Center for Advancing Translational Sciences (NCATS).
Shown are actives, neighbours in structure and some others; about 13% of the full set was active somewhere.
HCMV inh: human cytomegalovirus inhibition | HFF cells, HCMV-luciferase reporter, 72 h; active compounds read low | activity change, negative = inhibition, % at 57.5 µM | 4.5% of 410,000 active; in the data active = activity change below about -60%; inconclusive = no clear call, values can overlap the other calls; inactive = above about -39%
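Cell-based, HFFs, 1000 cells/well, 16 h 37C; cpds in DMSO + HCMV-luc, MOI 1 PFU/cell; 72 h 37C; OneGlo luminescence after 5 min RT; norm. to buffer vs Salinomycin 10uM.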
Pf growth 96h: P. falciparum growth inhibition at 96 hours. 6.9% of 320,000 active. Potency, µM (highest dose often 28.7 µM), without a hit: at the highest dose activity change, negative = inhibition, hits mostly inhibitors. P. falciparum luciferase reporter growth, 96 h. AID 504834; also: potency is read from the fitted curve at half-maximal effect
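P. falciparum expressing integrated firefly luciferase, in erythrocytes at 2% hematocrit, 0.05% parasitemia, incubated with compounds 96 h at 37 C, 5% CO2. Growth inhibition read as loss of luminescence; two-generation exposure targets delayed-death apicoplast inhibitors.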
Pf growth 48h: inhibits P. falciparum growth in the first generation, 48 h | P. falciparum luciferase growth in erythrocytes, 48 h | Potency, µM (series often up to 28.7 µM), for the others: at the highest dose activity change, negative = inhibition, actives largely listed as inhibitors | 5.9% of 310,000 active; also: potency is read from the fitted curve at half-maximal effect
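Luciferase-expressing P. falciparum in infected erythrocytes (2% hematocrit, 0.1% parasitemia final) in RPMI 1640/0.5% Albumax were exposed to compound for 48 hours at 37 C, 5% CO2; growth read as luminescence.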
HCV inh: HCV inhibition; Huh7.5.1 HCVcc-Cre infection, luciferase reporter, 44 h; Potency, µM (highest dose often 41.8 µM), for inactives: at the top dose activity change, negative = inhibition, actives largely listed as inhibitors; 3.4% of 340,000 active; also: potency is read from the fitted curve at half-maximal effect
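After 44 h co-culture of compound, cells and HCVcc-Cre (~0.5 moi), substrate is added for 15 min at room temperature and luciferase measured over 15 sec. Cells were seeded at 1,000/well and pre-cultured 4 h.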
An asterisk follows results filed as active; ? = inconclusive; nt = not tested or not shown; [ ] = dose if it differs, or a comment. Unless noted, calls follow the shape of the dose curve; as a rule, active = well fitted inhibition curve with a large enough effect; inconclusive = small, poorly fitted or top-dose-only effect, or another doubt; inactive = no such curve, though single readings can be large or run the other way. % is scaled to controls: 0 for no effect and ±100 for the full control effect.

SMILES | HCMV inh | Pf growth 96h | Pf growth 48h | HCV inh
CC(=O)/C(C#N)=C1\NC(=O)C(Cc2ccccc2Cl)S1 (configuration not stated) | -94.9* | ? | 25.0% | -0.4%
O=C(CCCOc1ccccc1)N1CCN(c2ccc(F)cc2)CC1 | 31.0 | 11.7µM* | nt | -9.7%
CC(=O)c1c(C)[nH]c(C(=O)N2CCN(c3ccc(F)cc3)CC2)c1C | -71.3* | 19.8% | nt | -13.3%
CC1CC(NC(=O)CC#N)CC(C)(C)C1 (configuration not stated) | 7.5 | 99.0% | 45.5% | 12.5%
O=C(Nc1ccc(S(=O)(=O)N2CCCCCC2)cc1)c1cc(=O)c2ccccc2o1 | -15.2 | nt | nt | nt
CC(=NNC(=O)c1ccncc1)c1ccc2ccccc2c1O | -76.7* | nt | nt | ?
CCc1cccc(NC(=O)c2ccc3c(=O)n4c(nc3c2)CCCCC4)c1 | -17.5 | -14.9% | ? | 12.6µM*
COc1cccc(-n2c(SCC(=O)N3CCOCC3)nnc2-c2c[nH]c3ccccc23)c1 | -1.1 | 10.4µM* | nt | 11.5%
COc1nnc(-c2ccc(N3CCOCC3)c(NC(=O)c3ccco3)c2)c2ccccc12 | ? | 13.0% | 7.38µM* | ?
CC(C)C[C@H]1CN=C(N(C)C)N1CC1CCCCCC1 | -3.0 | ? | 4.15µM* | -1.7%
Cc1ccc(-c2nnc(-c3ccc(Br)cc3)o2)o1 | 3.2 | 2.62µM* | 87.1% | 3.1%
CC(C)n1ncc2c(C(=O)Nc3cccc(S(=O)(=O)N(C)C)c3)cc(C3CC3)nc21 | -1.5 | ? | 11.7µM* | ?
COc1cccc(CNc2nc3ccccc3n2CCN2CCCCC2)c1 | -0.7 | nt | ? | -27.9%
Cc1ncc([N+](=O)[O-])n1CCOC(=O)NC(NCc1ccccc1)C(Cl)(Cl)Cl (configuration not stated) | -25.4 | 0.329µM* | 8.28µM* | 9.3%
CCN(CC)CC(O)COc1ccc2c(c1)OCO2 (configuration not stated) | -98.3* | 30.0% | nt | 3.1%
COc1ccccc1NC(=O)CCc1nnc2ccc(N3CCCCC3)nn12 | -1.6 | 4.15µM* | -26.6% | 1.3%
COc1cc(NS(=O)(=O)c2ccc3c(c2)oc(=O)n3C)cc(OC)c1OC | ? | ? | nt | 10µM*
CCOC(=O)c1c(-n2c(C)cc(C=C3C(=O)NC(=S)NC3=O)c2C)sc2c1CCCC2 | nt | 11.7µM* | 11.7µM* | ?
S=C(NCc1ccc2c(c1)OCO2)Nc1ccc2nsnc2c1 | -66.3* | 10.6% | 13.5% | ?
Cc1ccc(NS(=O)(=O)c2ccc(NC(=O)N3CCCC3)cc2)cc1C | 15.1 | nt | nt | nt
COC(=O)C(C)N1C(=O)S/C(=C/c2cc(C)n(C(C)C)c2C)C1=O (configuration not stated) | 14.0 | 12.5%[5.75 µM] | 72.9% | 10µM*
O=c1c([N+](=O)[O-])cccn1Cc1ccccc1Cl | -25.4 | -10.1% | ? | 1.2%
CCOc1ccc(CCNS(=O)(=O)c2cc(Br)cc3c2N(C(C)=O)CC3)cc1OCC | 1.1 | nt | nt | nt
Cc1ccc(NC(=S)/C(=C(\[O-])c2ccc(F)cc2)[n+]2ccccc2)cc1 | -72.9* | -0.3% | 2.2% | -11.2%
COc1cccc(-c2nn(C)c3sc(C(=O)NCc4ccccn4)cc23)c1 | 105.8 | 93.5% | ? | 10µM*
SMILES | HCMV inh | Pf growth 96h | Pf growth 48h | HCV inh
CCc1cc2cc(C)ccc2nc1SCC(=O)N1CC(=O)Nc2ccccc21 | ? | 4.8% | ? | 7.08µM*
CCN(CC)C(=O)CSc1nc2ccc(NC(=O)CSc3nnc(COc4ccccc4C)n3C)cc2s1 | -19.9 | 9.28µM* | ? | 10µM*
CCOCCCNCc1cc(Br)ccc1OCc1ccccc1 | -33.5 | ? | 10.4µM* | ?
CCN(Cc1cnn(C)c1)C(=O)c1cc(COc2ccc3c(c2)CCCC3)on1 | 14.5 | -19.5% | 2.7% | 22.4µM*
Cc1ccc(NC(=O)NCCc2c(C)nn(C)c2C)c(Cl)c1 | -17.8 | nt | nt | nt
COc1ccc(Cl)cc1NC(=O)c1cc2c(s1)-c1ccccc1OC2 | -12.5 | nt | nt | nt
COc1nc(OC)nc(N2CCC(NC(=O)C(Cc3ccc(C(C)C)cc3)NC(C)=O)CC2)n1 (configuration not stated) | 59.0 | 10.7% | 10.4µM* | 8.3%
COCCNC(=O)/C(C#N)=C/c1cc(C)n(-c2ccc(C)cc2)c1C | 15.6 | 6.8% | 0.0% | 10µM*
O=C1c2ccccc2C(Nc2cccnc2)N1Cc1ccccc1 (configuration not stated) | 62.9 | 10.4µM* | nt | -5.8%
CCOc1ccc(-c2nc(CSCC(=O)NC3CCN(Cc4ccccc4)CC3)c(C)o2)cc1 | -94.2* | nt | nt | nt
Cc1ccc(NC(=O)Cn2cc(C(=O)c3ccco3)c3ccccc32)c(C)c1 | -73.5* | nt | nt | nt
Cc1nn(-c2ccc(N3CCCCC3)nn2)c(C)c1CCC(=O)NCc1ccc(OC(C)C)cc1 | -37.4 | nt | nt | nt
CCOC(=O)c1ccc(N2CCN(c3cccc(Cl)c3)CC2)c(NC(=O)Nc2ccc(OC)cc2OC)c1 | 41.7 | nt | nt | nt
COc1ccc(OC)c(CNC(=O)c2ccc3c(c2)c(C)c(C)n3Cc2ccc(Cl)cc2)c1 | 0.0 | nt | nt | nt
Fc1cccc(NC(=S)NCc2cccnc2)c1 | -10.8 | 7.38µM* | -11.2% | ?
COc1cccc(CNC(=O)C(Cc2ccccc2)NS(=O)(=O)c2ccc3c(c2)CCN3C(C)=O)c1 (configuration not stated) | 6.0 | nt | nt | nt
Cc1ccc(NC(=O)c2cc(=O)c3ccccc3o2)cc1S(=O)(=O)N1CCCCC1 | -68.8* | ? | 6.57µM* | ?
CCOc1ccc(NC(=O)Cn2c(=O)n(-c3ccc(C)cc3)c(=O)c3cc(OC)c(OC)cc32)cc1 | 4.2 | nt | nt | nt
Cc1c(CN2CCC(CO)(CCOc3ccccc3)CC2)[nH]c2c(Cl)cccc12 | -24.5 | 12.8% | ? | 14.1µM*
c1ccc(COc2ccc(OCCCN3CCCC3)cc2)cc1 | 10.7 | 9.6% | 72.3% | 10µM*
CC(C)(C)OC(=O)N1CCC(c2c(C(=O)N3CCN(c4ccccn4)CC3)cnn2-c2ccc(F)cc2F)CC1 | 0.0 | nt | nt | nt
CCOC(=O)c1c(C)nc2sc(C(=O)Nc3ccccc3)c(N)c2c1-c1ccc(OC)cc1 | nt | 9.7%[5.75 µM] | ? | 6.31µM*
CC(=O)Oc1cc(C)cc2oc(=O)cc(-c3ccccc3)c12 | -29.1 | 75.6% | 16.1% | 7.0%
COc1ccc(C2c3ccc4ccccc4c3Oc3ncn4nc(Cc5ccccc5)nc4c32)cc1OC (configuration not stated) | -6.8 | 11.7% | ? | 20.4%
CCn1c(=NC(=O)c2ccc(N3C(=O)CCC3=O)cc2)sc2c(OC)ccc(OC)c21 | -7.8 | ? | nt | 14.1µM*
CCc1nnc2c(Nc3ccc(Br)c(C)c3)nc3ccccc3n12 | 19.1 | nt | nt | nt
CCCCOCC1CN(Cc2ccccc2OC)S(=O)(=O)c2cc(Cl)ccc2O1 (configuration not stated) | -7.3 | nt | nt | nt
Cc1ccc(NC(=O)N/C=C/c2ccco2)c(C)c1 | 13.7 | -8.7% | -22.6% | ?
COc1cccc(-c2nc(C(=O)NCCCN3CCOCC3)cc3c2[nH]c2ccccc23)c1 | -74.3* | 8.28µM* | 13.1µM* | 11.2µM*
N#Cc1ccccc1S(=O)(=O)N1CCN(CC(=O)NCC2(N3CCOCC3)CCCCC2)CC1 | 0.0 | 10.4µM* | ? | 0.8%
